According to publication PMC8222333, “AsCas12a ultra nuclease facilitates the rapid generation of therapeutic cell medicines”:
Changes are numbered by the printed parent chain.

B1: AGCA (dsDNA)
DNA 1: GCTATCTAGTGCTCAGTACGCACTGAGCAAGGAAACTTCTGGCAGGACCAGGTCATGAGATCGGAAGAGCACACGTCTGAACTCCAGTCA
DNA 2: TGACTGGAGTTCAGACGTGTGCTCTTCCGATCTCATGACCTGGTCCTGCCAGAAGTTTCCTTGCTCAGTGCGTACTGAGCACTAGATAGC
RNA: AAUUUCUACUCUUGUAGAUAGGAAACUUCUGGCAGGACC
B2: AGCT (dsDNA)
DNA 1: B1 DNA 1 with A29T
DNA 2: B1 DNA 2 with T62A
RNA: B1 RNA
B3: AGCG (dsDNA)
DNA 1: B1 DNA 1 with A29G
DNA 2: B1 DNA 2 with T62C
RNA: B1 RNA
B4: AGCC (dsDNA)
DNA 1: B1 DNA 1 with A29C
DNA 2: B1 DNA 2 with T62G
RNA: B1 RNA
B5: CAAG (dsDNA)
DNA 1: B1 DNA 1 with A26C, G27A, C28A, A29G
DNA 2: B1 DNA 2 with T62C, G63T, C64T, T65G
RNA: B1 RNA
B6: ATGG (dsDNA)
DNA 1: B1 DNA 1 with G27T, C28G, A29G
DNA 2: B1 DNA 2 with T62C, G63C, C64A
RNA: B1 RNA
B7: CAGA (dsDNA)
DNA 1: B1 DNA 1 with A26C, G27A, C28G
DNA 2: B1 DNA 2 with G63C, C64T, T65G
RNA: B1 RNA
B8: ATCC (dsDNA)
DNA 1: B1 DNA 1 with G27T, A29C
DNA 2: B1 DNA 2 with T62G, C64A
RNA: B1 RNA
B9: CAAT (dsDNA)
DNA 1: B1 DNA 1 with A26C, G27A, C28A, A29T
DNA 2: B1 DNA 2 with T62A, G63T, C64T, T65G
RNA: B1 RNA
B10: AGGC (dsDNA)
DNA 1: B1 DNA 1 with C28G, A29C
DNA 2: B1 DNA 2 with T62G, G63C
RNA: B1 RNA
B11: ATCG (dsDNA)
DNA 1: B1 DNA 1 with G27T, A29G
DNA 2: B1 DNA 2 with T62C, C64A
RNA: B1 RNA
B12: ATAC (dsDNA)
DNA 1: B1 DNA 1 with G27T, C28A, A29C
DNA 2: B1 DNA 2 with T62G, G63T, C64A
RNA: B1 RNA
B13: CACG (dsDNA)
DNA 1: B1 DNA 1 with A26C, G27A, A29G
DNA 2: B1 DNA 2 with T62C, C64T, T65G
RNA: B1 RNA
B14: CACC (dsDNA)
DNA 1: B1 DNA 1 with A26C, G27A, A29C
DNA 2: B1 DNA 2 with T62G, C64T, T65G
RNA: B1 RNA
B15: CAAA (dsDNA)
DNA 1: B1 DNA 1 with A26C, G27A, C28A
DNA 2: B1 DNA 2 with G63T, C64T, T65G
RNA: B1 RNA
B16: CAAC (dsDNA)
DNA 1: B1 DNA 1 with A26C, G27A, C28A, A29C
DNA 2: B1 DNA 2 with T62G, G63T, C64T, T65G
RNA: B1 RNA
B17: CACA (dsDNA)
DNA 1: B1 DNA 1 with A26C, G27A
DNA 2: B1 DNA 2 with C64T, T65G
RNA: B1 RNA

Biological target: dAsCas12a S542R (Acidaminococcus sp., UniProt U2UMQ6 1-1307, S542R;D908A;E993A;D1235A)
Experiment: Spec-seq (native PAGE EMSA with sequencing of bound and unbound); 25 mM Tris-HCl pH 7.4, 150 mM KCl, 5 mM MgCl2, 10% glycerol, 1 mM DTT, 40 ng/uL salmon sperm DNA; 400 nM Cas12a, 480 nM crRNA, 50 nM library, 37 C 1 h; native PAGE at room temperature; high values mean tight binding
Conditions: protein: recombinant
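Also: relative affinity from the bound to unbound sequence frequency ratio in Spec-seq.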

| Binder | binding signal [lnKA] |
| --- | --- |
| B1 | -8.4 |
| B2 | -8.99 |
| B3 | -8.91 |
| B4 | -8.34 |
| B5 | -8.58 |
| B6 | -8.74 |
| B7 | -8.93 |
| B8 | -4.3 |
| B9 | -8.59 |
| B10 | -8.3 |
| B11 | -6.64 |
| B12 | -8.39 |
| B13 | -8.68 |
| B14 | -8.05 |
| B15 | -8.57 |
| B16 | -8.83 |
| B17 | -8.06 |

Biological target: d-enCas12a (Acidaminococcus sp., UniProt U2UMQ6 1-1307, E174R;S542R;K548R;D908A;E993A;D1235A)
Experiment: as above
Conditions: protein: recombinant

| Binder | binding signal [lnKA] |
| --- | --- |
| B1 | -3.23 |
| B2 | -4.97 |
| B3 | -4.77 |
| B4 | -2.31 |
| B5 | -5.75 |
| B6 | -5.71 |
| B7 | -5.81 |
| B8 | -0.902 |
| B9 | -5.72 |
| B10 | -5.79 |
| B11 | -3.44 |
| B12 | -4.61 |
| B13 | -4.44 |
| B14 | -1.94 |
| B15 | -5.66 |
| B16 | -5.54 |
| B17 | -2.71 |

Biological target: d-enCas12a-Ultra (Acidaminococcus sp., UniProt U2UMQ6 1-1307, E174R;S542R;K548R;M537R;F870L;D908A;E993A;D1235A)
Experiment: as above
Conditions: protein: recombinant

| Binder | binding signal [lnKA] |
| --- | --- |
| B1 | -0.786 |
| B2 | -1.83 |
| B3 | -1.73 |
| B4 | -0.527 |
| B5 | -3.48 |
| B6 | -3.4 |
| B7 | -3.41 |
| B8 | -0.294 |
| B9 | -3.43 |
| B10 | -3.34 |
| B11 | -0.793 |
| B12 | -1.84 |
| B13 | -1.41 |
| B14 | -0.454 |
| B15 | -3.35 |
| B16 | -3.19 |
| B17 | -0.596 |
